# In PubChem BioAssay (NCI):
# Compounds without any hit were thinned out: in the full panel of roughly 79,000, 15% have a hit. Unmarked numbers belong to inactive results. Active and inactive are the calls of the source. Rule as the data show it: active = growth inhibition above about 70%; inactive = the rest.
# Key:
# [1] = NCI Yeast Anticancer Drug Screen. Data for the rad52 strain (AID 147);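 also: 0% = growth of vehicle-treated control cultures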; conditions: S. cerevisiae rad52 mutant growth inhibition, active compounds read high
# How it was run: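 Measured: yeast growth inhibition. System: strain with a defined DNA damage repair alteration. Reference: vehicle-treated control cultures.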
# [2] = NCI Yeast Anticancer Drug Screen. Data for the wt1 strain (AID 149);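 also: 0% = growth of vehicle-treated wt1 cultures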; conditions: S. cerevisiae wt1 strain (SPY 50644) growth inhibition, active compounds read high
# How it was run: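 wt1 yeast, compound-treated; % growth inhibition vs vehicle control.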
# [3] = NCI Yeast Anticancer Drug Screen. Data for the rad50EPP+ strain (AID 151);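 also: 0% = growth of vehicle-treated control cultures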; conditions: S. cerevisiae rad50 mutant strain, active compounds read high
# How it was run: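 One strain with a rad50 alteration (rad50EPP+) was compound-treated, its growth then compared to that of vehicle controls.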
# [4] = NCI Yeast Anticancer Drug Screen. Data for the rad50 strain (AID 155);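 also: 0% = growth of vehicle-only cultures of the same strain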; conditions: S. cerevisiae rad50 strain growth inhibition, active compounds read high
# How it was run: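 Genetically altered yeast (DNA repair pathway); compound treatment; growth inhibition vs vehicle ctrl.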
# [5] = NCI Yeast Anticancer Drug Screen. Data for the mec2-1 strain (AID 157); conditions: S. cerevisiae mec2-1 strain, active compounds read high
# How it was run: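 Test agents were screened against the mec2-1 yeast strain, with defined DNA repair or cell cycle alteration. Growth was scored as inhibition against vehicle-only controls.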
# [6] = NCI Yeast Anticancer Drug Screen. Data for the rad14 strain (AID 159);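 also: 0% = growth of vehicle-treated control cultures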; conditions: S. cerevisiae rad14 strain growth inhibition, active compounds read high
# How it was run: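 Test compounds were applied to a repair-deficient yeast strain. Its growth was then compared with that of cultures given vehicle alone, and inhibition was expressed relative to those controls.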
# [7] = NCI Yeast Anticancer Drug Screen. Data for the sgs1 mgt1 strain (AID 161);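 also: 0% = growth of cultures given vehicle only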; conditions: S. cerevisiae sgs1 mgt1 strain, active compounds read high
# How it was run: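 Test agents were incubated with a DNA-repair-mutant yeast strain. Growth was then read and compared against vehicle-treated controls.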
# [8] = NCI Yeast Anticancer Drug Screen. Data for the CLN2oe strain (AID 163);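 also: 0% = growth of vehicle-only control cultures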; conditions: S. cerevisiae CLN2oe strain, active compounds read high
# How it was run: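 Here, growth inhibition in a cell-cycle-altered yeast strain after compound exposure was quantified against vehicle control growth.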
# [9] = NCI Yeast Anticancer Drug Screen. Data for the cln2 rad14 strain (AID 165);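 also: 0% = growth equal to vehicle treated cultures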; conditions: S. cerevisiae cln2 rad14 strain, active compounds read high
# How it was run: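 Growth of compound-exposed yeast (cln2 rad14 genotype) measured and expressed as inhibition relative to vehicle.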
# [10] = NCI Yeast Anticancer Drug Screen. Data for the bub3 strain (AID 167); conditions: S. cerevisiae bub3 mutant strain, active compounds read high
# How it was run: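 Yeast carrying a defined mutation is treated with each compound, and growth is compared with that of vehicle-exposed cells to give inhibition.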
# [11] = NCI Yeast Anticancer Drug Screen. Data for the wt2 strain (AID 169);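 also: 0% = growth of vehicle-treated yeast cultures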; conditions: S. cerevisiae wt2 strain growth inhibition, active compounds read high
# How it was run: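 Genetically defined yeast strains from a DNA-repair/cell-cycle panel were used. Compound-exposed yeast growth was measured, and the inhibition was calculated relative to vehicle treatment.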
# [12] = NCI Yeast Anticancer Drug Screen. Data for the mlh1 strain (AID 171);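 also: 0% = growth of vehicle-treated control cultures of the same strain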; conditions: S. cerevisiae mlh1 strain growth inhibition, active compounds read high
# How it was run: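 Here the genetically defined yeast mutant is grown with each compound, and the extent to which its growth falls below that of vehicle-exposed cells is reported.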
# [13] = NCI Yeast Anticancer Drug Screen. Data for the sgs1 strain (AID 173);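 also: 0% = growth of vehicle-only control cultures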; conditions: S. cerevisiae sgs1 mutant, active compounds read high
# How it was run: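 Relative growth inhibition, referenced to vehicle, was determined in a yeast strain with a defined alteration affecting DNA damage repair or cell cycle control after compound exposure.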
# [14] = NCI Yeast Anticancer Drug Screen. Data for the mlh1 rad18 strain (AID 175); conditions: S. cerevisiae mlh1 rad18 strain growth inhibition, active compounds read high
# How it was run: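 In this whole-cell yeast screen, a strain with altered DNA damage repair is challenged with compound, and its growth is measured against matched vehicle-treated controls.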
# [15] = NCI Yeast Anticancer Drug Screen. Data for the rad18 strain (AID 177); conditions: S. cerevisiae rad18 mutant growth inhibition, active compounds read high
# How it was run: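 Screen uses a yeast strain with a defined lesion in DNA damage repair; compound effect is read as loss of growth compared to untreated vehicle cultures.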
# [16] = at 5.0 µM (retest, dose inferred, filed as 0.5)
# [17] = at 50.0 µM (retest, dose inferred, filed as 5.0)
smiles,measurement,setting,value
CCN1/C(=C/c2ccc3ccccc3[n+]2CC)C=Cc2ccccc21,growth inhibition,[1]; at 1.2 µM,-19%
same,growth inhibition,[1]; at 3.7 µM,-14%
same,growth inhibition,[1]; at 11.0 µM,87% (active)
same,growth inhibition,[1]; at 33.0 µM,98% (active)
same,growth inhibition,[1]; at 100.0 µM,98% (active)
same,growth inhibition,[2]; at 1.2 µM,-13%
same,growth inhibition,[2]; at 3.7 µM,-12%
same,growth inhibition,[2]; at 11.0 µM,75% (active)
same,growth inhibition,[2]; at 33.0 µM,99% (active)
same,growth inhibition,[2]; at 100.0 µM,99% (active)
same,growth inhibition,[3]; at 1.2 µM,4%
same,growth inhibition,[3]; at 3.7 µM,6%
same,growth inhibition,[3]; at 11.0 µM,8%
same,growth inhibition,[3]; at 33.0 µM,67%
same,growth inhibition,[3]; at 100.0 µM,92% (active)
same,growth inhibition,[4]; at 1.2 µM,-3%
same,growth inhibition,[4]; at 3.7 µM,-2%
same,growth inhibition,[4]; [16],99% (active)
same,growth inhibition,[4]; at 11.0 µM,81% (active)
same,growth inhibition,[4]; at 33.0 µM,97% (active)
same,growth inhibition,[4]; [17],97% (active)
same,growth inhibition,[4]; at 50.0 µM,90.5% (active)
same,growth inhibition,[4]; at 100.0 µM,96% (active)
same,growth inhibition,[5]; at 1.2 µM,-3%
same,growth inhibition,[5]; at 3.7 µM,16%
same,growth inhibition,[5]; [16],99% (active)
same,growth inhibition,[5]; at 11.0 µM,98% (active)
same,growth inhibition,[5]; at 33.0 µM,99% (active)
same,growth inhibition,[5]; [17],98% (active)
same,growth inhibition,[5]; at 50.0 µM,92% (active)
same,growth inhibition,[5]; at 100.0 µM,99% (active)
same,growth inhibition,[6]; at 1.2 µM,-27%
same,growth inhibition,[6]; at 3.7 µM,1%
same,growth inhibition,[6]; at 11.0 µM,98% (active)
same,growth inhibition,[6]; at 33.0 µM,98% (active)
same,growth inhibition,[6]; at 100.0 µM,98% (active)
same,growth inhibition,[7]; [16],7%
same,growth inhibition,[7]; [17],98% (active)
same,growth inhibition,[7]; at 50.0 µM,93% (active)
same,growth inhibition,[8]; at 1.2 µM,0%
same,growth inhibition,[8]; at 3.7 µM,10%
same,growth inhibition,[8]; at 11.0 µM,94% (active)
same,growth inhibition,[8]; at 33.0 µM,99% (active)
same,growth inhibition,[8]; at 100.0 µM,98% (active)
same,growth inhibition,[9]; [16],58%
same,growth inhibition,[9]; [17],100% (active)
same,growth inhibition,[9]; at 50.0 µM,90.9% (active)
same,growth inhibition,[10]; at 1.2 µM,-3%
same,growth inhibition,[10]; at 3.7 µM,37%
same,growth inhibition,[10]; [16],42%
same,growth inhibition,[10]; at 11.0 µM,96% (active)
same,growth inhibition,[10]; at 33.0 µM,98% (active)
same,growth inhibition,[10]; [17],99% (active)
same,growth inhibition,[10]; at 50.0 µM,91% (active)
same,growth inhibition,[10]; at 100.0 µM,98% (active)
same,growth inhibition,[11]; at 1.2 µM,-32%
same,growth inhibition,[11]; at 3.7 µM,-20%
same,growth inhibition,[11]; at 11.0 µM,57%
same,growth inhibition,[11]; at 33.0 µM,98% (active)
same,growth inhibition,[11]; at 100.0 µM,98% (active)
same,growth inhibition,[12]; at 1.2 µM,-27%
same,growth inhibition,[12]; at 3.7 µM,-15%
same,growth inhibition,[12]; at 11.0 µM,41%
same,growth inhibition,[12]; at 33.0 µM,97% (active)
same,growth inhibition,[12]; at 100.0 µM,97% (active)
same,growth inhibition,[13]; at 1.2 µM,-9%
same,growth inhibition,[13]; at 3.7 µM,-17%
same,growth inhibition,[13]; at 11.0 µM,93% (active)
same,growth inhibition,[13]; at 33.0 µM,97% (active)
same,growth inhibition,[13]; at 100.0 µM,97% (active)
same,growth inhibition,[14]; [16],100% (active)
same,growth inhibition,[14]; [17],99% (active)
same,growth inhibition,[14]; at 50.0 µM,90.2% (active)
same,growth inhibition,[15]; at 1.2 µM,-5%
same,growth inhibition,[15]; at 3.7 µM,-4%
same,growth inhibition,[15]; at 11.0 µM,90% (active)
same,growth inhibition,[15]; at 33.0 µM,96% (active)
same,growth inhibition,[15]; at 100.0 µM,97% (active)
N#CSC1CCCCNC1=O (stereo not drawn),growth inhibition,[1]; at 1.2 µM,2%
same,growth inhibition,[1]; at 3.7 µM,10%
same,growth inhibition,[1]; at 11.0 µM,32%
same,growth inhibition,[1]; at 33.0 µM,83% (active)
same,growth inhibition,[1]; at 100.0 µM,98% (active)
same,growth inhibition,[2]; at 1.2 µM,-3%
same,growth inhibition,[2]; at 3.7 µM,-3%
same,growth inhibition,[2]; at 11.0 µM,9%
same,growth inhibition,[2]; at 33.0 µM,46%
same,growth inhibition,[2]; at 100.0 µM,93% (active)
same,growth inhibition,[3]; at 1.2 µM,6%
same,growth inhibition,[3]; at 3.7 µM,18%
same,growth inhibition,[3]; at 11.0 µM,42%
same,growth inhibition,[3]; at 33.0 µM,70% (active)
same,growth inhibition,[3]; at 100.0 µM,85% (active)
same,growth inhibition,[4]; at 1.2 µM,0%
same,growth inhibition,[4]; at 3.7 µM,3%
same,growth inhibition,[4]; [16],-150%
same,growth inhibition,[4]; at 11.0 µM,36%
same,growth inhibition,[4]; at 33.0 µM,86% (active)
same,growth inhibition,[4]; [17],26%
same,growth inhibition,[4]; at 50.0 µM,54.2%
same,growth inhibition,[4]; at 100.0 µM,98% (active)
same,growth inhibition,[5]; at 1.2 µM,4%
same,growth inhibition,[5]; at 3.7 µM,3%
same,growth inhibition,[5]; [16],-47%
same,growth inhibition,[5]; at 11.0 µM,25%
same,growth inhibition,[5]; at 33.0 µM,51%
same,growth inhibition,[5]; [17],3%
same,growth inhibition,[5]; at 50.0 µM,78.3% (active)
same,growth inhibition,[5]; at 100.0 µM,94% (active)
same,growth inhibition,[6]; at 1.2 µM,2%
same,growth inhibition,[6]; at 3.7 µM,-4%
same,growth inhibition,[6]; at 11.0 µM,10%
same,growth inhibition,[6]; at 33.0 µM,59%
same,growth inhibition,[6]; at 100.0 µM,99% (active)
same,growth inhibition,[7]; [16],-59%
same,growth inhibition,[7]; [17],35%
same,growth inhibition,[7]; at 50.0 µM,50%
same,growth inhibition,[8]; at 1.2 µM,-4%
same,growth inhibition,[8]; at 3.7 µM,-4%
same,growth inhibition,[8]; at 11.0 µM,21%
same,growth inhibition,[8]; at 33.0 µM,44%
same,growth inhibition,[8]; at 100.0 µM,96% (active)
same,growth inhibition,[9]; [16],-58%
same,growth inhibition,[9]; [17],-13%
same,growth inhibition,[9]; at 50.0 µM,52.5%
same,growth inhibition,[10]; at 1.2 µM,-4%
same,growth inhibition,[10]; at 3.7 µM,4%
same,growth inhibition,[10]; [16],-66%
same,growth inhibition,[10]; at 11.0 µM,36%
same,growth inhibition,[10]; at 33.0 µM,60%
same,growth inhibition,[10]; [17],2%
same,growth inhibition,[10]; at 50.0 µM,79.7% (active)
same,growth inhibition,[10]; at 100.0 µM,97% (active)
same,growth inhibition,[11]; at 1.2 µM,0%
same,growth inhibition,[11]; at 3.7 µM,-1%
same,growth inhibition,[11]; at 11.0 µM,10%
same,growth inhibition,[11]; at 33.0 µM,49%
same,growth inhibition,[11]; at 100.0 µM,98% (active)
